Molecules are shown by their SMILES. The source made the active and inactive calls. How the source made its calls: active means hit-call score of the fitted dose curve at least 0.9, where 1 is the maximum; inactive means score below 0.9.

This is an account of results in PubChem BioAssay (EPA / NIEHS).

The nature of this experiment: CCTE_Shafer_MEA_acute_firing_rate_mean: CCTE's Neural Acute Assay for Mean Firing Rate, Shafer Lab (AID 2284009). On the procedure:
CCTE_Shafer_MEA_acute assay is conducted using Axion Biosystems 48 well microelectrode array (MEA) plates and Maestro recording system. Each well of the MEA plate contains a grid of 16 microelectrodes embedded in the culture surface. Electrically active cells, such as neurons, can be cultured over the electrodes, and electrical activity in these cells can be recorded extracellularly. The spontaneous firing of neurons is captured from each electrode on a microsecond timescale providing both temporally and spatially precise data. […] The CCTE_Shafer_MEA_acute assay uses primary cultures of rat cortical neurons. As these cultures mature over time, neural networks develop functional activity and form cohesive networks in which electrical activity can be highly coordinated. Baseline 40-minute recordings are made on days post-plating 13 or 15, followed by a secondary 40-minute recording after chemical exposure.CCTE_Shafer_MEA_acute_firing_rate_mean is a component of the CCTE_Shafer_MEA_acute assay. It measures the frequency number of spikes (action potential firings) as the total number of spikes divided by the length of the recording in a microelectrode array (MEA) using Axion Biosystems Maestro 768 channel amplifier with the AxIS adaptive spike detector. The firing rate is divided by the number of electrodes to report a well-mean value. The recordings before and after chemical treatment are used to calculate a percent change in the mean firing rate in each well.Data from the assay component CCTE_Shafer_MEA_acute_firing_rate_mean was analyzed into 1 assay endpoint. This assay endpoint, CCTE_Shafer_MEA_acute_firing_rate_mean, was analyzed in the negative analysis fitting direction relative to DMSO as the negative control and baseline of activity. Using a type of functional reporter, gain or loss-of-signal activity can be used to understand electrical activity.
Spontaneous activity in the cortical cultures was recorded using an Axion Biosystems Maestro 768 channel amplifier and Axion Integrated Studios (AxIS) v1.8 (or later) software. The amplifier recorded from all channels simultaneously (gain = 1200 x; sampling rate = 12.5 kHz/channel): raw signals were filtered with a Butterworth band-pass filter (300-5000 Hz), which filters out slower local field potentials leaving only fast potentials, i.e., "spikes", arising from extracellular currents associated with action potentials (Pine 2006; Wheeler and Nam 2011). On-line spike detection of filtered signals was conducted with the AxIS adaptive spike detector, using a threshold of 8x the root mean squared (rms) noise on each channel. Any electrodes with rms noise levels greater than 5 uV were grounded (e.g., no data were recorded). Once grounded, an electrode was grounded for the duration of the experiment. All recordings were conducted at 37 C. Wells were deemed usable if on the day of the exposure >/= 10 electrodes were active (defined as >/= 5 spikes/min). On DIV 13 or 15, a minimum of three wells from one cortical culture preparation were treated with each compound (0.03-40 uM). Prior to recording baseline activity, each mwMEA plate was placed in the Maestro at 37 C and allowed to sit for 20 min while firing rates stabilized. Baseline activity (40 min) was recorded before the addition of each compound. An additional 40 min of spontaneous activity was recorded in the presence of each compound. Changes in network parameters relative to baseline were assessed following compound treatment.
Regarding `CCCCCCCCCCCCc1ccccc1`, the result was inactive. For the compound `COc1cccc(-c2ccc(/C=C\CN3CCCCCC3)cc2Cl)c1`, the concentration at half-maximal activity (AC50) (in general, the midpoint of the concentration-response curve, whichever way the signal moves) is 3.65 µM (active). `CCCN(C1CCN(C(=O)C2CCNCC2)CC1)[C@@H]1CCc2ccc(OC)cc2C1`: the result was inactive. On the same count and under the same terms, with `CC[C@H]1OC(=O)[C@H](C)[C@@H](O[C@H]2C[C@@](C)(OC)[C@@H](O)[C@H](C)O2)[C@H](C)[C@@H](O[C@@H]2O[C@H](C)C[C@H](N(C)C)[C@H]2O)[C@](C)(O)C[C@@H](C)C(=O)[C@H](C)[C@@H](O)[C@]1(C)O` the entry was “inactive”. On to `Cc1[nH]cnc1C[C@H]1CCc2c(C)c3ccccc3n2C1=O`, for which the concentration at half-maximal activity (AC50) was 4.13 µM (active).

As for `On1ccccc1=S`, the compound was called inactive. The same measure, in the same setting: then `O=C(O)CCN(C1(C(=O)NO)CCCC1)S(=O)(=O)c1ccc(Oc2ccc(F)cc2)cc1`, with “inactive”; and `COc1ccc2sc(C(=O)Nc3nnn[nH]3)c(OC(C)C)c2c1`, with “inactive”; and `CC(C)=CCCC(C)=CC=O`, with “inactive”.

With `O=P(OC(CCl)CCl)(OC(CCl)CCl)OC(CCl)CCl`, the compound was called inactive. On the same count and under the same terms, with `CCOC(=O)c1ccc(C2CCC(NC[C@H](O)COc3ccc(O)c(NS(C)(=O)=O)c3)CC2)cc1` (stereo partly drawn) the entry was “inactive”; with `CCC(C)(C)C(=O)O[C@H]1C[C@@H](C)C=C2C=C[C@H](C)[C@H](CC[C@@H]3C[C@@H](O)CC(=O)O3)[C@H]21`, “inactive”. On to `CC[C@H]1CC[C@H](NCc2cc3c(cc2OC)[C@H]2C[C@H]2C(=O)N3C)[C@H](c2ccccc2)N1`, for which the AC50 was 3.07 µM (active). Consider `Cn1cnc([N+](=O)[O-])c1Sc1ncnc2nc[nH]c12`, for which the result was inactive. Still for that read-out and setting: then `Cn1c(=O)c2c(ncn2C)n(C)c1=O`, with “inactive”; and `CCCCC(CC)COC(=O)CCCCCCCCC(=O)OCC(CC)CCCC` (stereo not drawn), with “inactive”. For `O=C(O)c1cc(N=Nc2ccc(S(=O)(=O)Nc3ccccn3)cc2)ccc1O`, the AC50 is 0.00818 µM (active). With `CCCCCCc1ccc(O)cc1O`, the half-maximal activity concentration (AC50) was 12.9 µM (active).
